# Compounds without any hit were thinned out: in the full panel of roughly 83,000, 20% have a hit.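 The endpoint reported here, percent growth, reads 100 for growth as untreated, 0 for no net growth and -100 for all cells dead.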 Calls of active or inactive are those of the source. The calls were made as follows: active = growth percent below 10; inactive = the rest.
# System: COLO 205 colon
# Assay: NCI-60 one-dose screen, 48 h (100 = growth as untreated, 0 = no growth, -100 = all killed)
# Conditions: 10 µM unless noted
row,Compound,growth
1,Cc1cn(C)cn1,125% (inactive)
2,C#CCOc1ccc2nc(CCl)c(Cl)c(Nc3cccc(C(F)(F)F)c3)c2c1,80% (inactive)
3,Cc1ccc(NC(=O)c2cc3ccccc3cc2O)c(C)c1,78.5% (inactive)
